Results: PubChem BioAssay (Tox21)
Results filed as inconclusive are left out. Active and inactive are the calls of the source. Unless noted, calls follow the shape of the dose curve; as a rule, active = well fitted curve in the direction sought with a large enough effect in the repeat runs; inconclusive = weak or mixed curves; inactive = no such curve, though single readings can be large; an effect the other way counts as inactive or inconclusive.

How the values were obtained:
[1] = qHTS assay to identify small molecule agonists of the RXR signaling pathway - cell viability counter screen (AID 1159529);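 also: HEK 293T cells carrying an RXR-alpha UAS beta-lactamase reporter; series mostly up to about 77 µM; nearly all actives have a fitted effect of over 50% in size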
Summary of the method: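 Viability read-out for the RXR-alpha agonist qHTS: luminescent CellTiter-Glo signal after 30 min at RT. HEK 293T bla reporter cells, 2% charcoal-stripped FBS, 16 hr compound incubation; tetraoctyl ammonium bromide as cytotoxic control.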

[2] = qHTS assay to identify small molecule antagonists of the retinoid acid receptor (RAR) signaling pathway - cell viability counter screen (AID 1159551); also: nearly all actives have a fitted effect of over 35% in size
Summary of the method: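 Measured by luminescent ATP detection, viability reflects C3RL4 cells treated 6 h at 37 C with test chemicals in the presence of 1 uM (final) retinol.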

[3] = qHTS assay to identify small molecule antagonists of the retinoic acid receptor (RAR) signaling pathway (AID 1159552; also: nearly all actives have a fitted effect of over 50% in size)
Summary of the method: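 Using a RARE-driven luciferase construct in C3RL4 cells, retinol at 1 uM final provided the agonist stimulus while compounds were co-applied. After 6 hours at 37 C, luminescence was recorded to flag inhibitors of retinol signaling.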

[4] = qHTS assay to identify small molecule antagonists of the estrogen related receptor (ERR) signaling pathway from Tox21 library - cell viability counter screen (AID 1224834); also: nearly all actives have a fitted effect of over 30% in size
Summary of the method: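 Seeded ERR cells were rested 6 h at 37 C/5% CO2 before compounds, positive and negative controls or DMSO were added. Incubation continued for 17.5 h, and viability was then quantified by CellTiter-Fluor fluorescence.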

[5] = target: Luciferin 4-monooxygenase (Photinus pyralis) (UniProt P08659); assay: qHTS assay to identify small molecule inhibitors of firefly luciferase (AID 1224835); also: nearly all actives have a fitted effect of over 25% in size; also: potency is read from the fitted curve at half-maximal effect
Summary of the method: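 Biochemical qHTS: compounds run as interplate titrations against purified firefly enzyme, with D-luciferin and ATP each at its KM concentration. Light output recorded by CCD imaging.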

[6] = qHTS assay to identify small molecule agonists of the constitutive androstane receptor (CAR) signaling pathway - cell viability counter screen (AID 1224836); also: series mostly up to about 92 µM; nearly all actives have a fitted effect of over 45% in size
Summary of the method: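 Multiplexed viability check: HepG2-CYP2B6-hCAR cells, 15-point compound dosing, 0.75 uM PK11195 final, 23 h at 37 C, CellTiter-Fluor fluorescence.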

[7] = qHTS assay to identify small molecule antagonists of the constitutive androstane receptor (CAR) signaling pathway - cell viability counter screen (AID 1224837); also: series mostly up to about 92 µM; nearly all actives have a fitted effect of over 45% in size
Summary of the method: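 To flag cytotoxic false antagonists, HepG2 hCAR/CYP2B6-2.2kb cells were treated 23 hr with 15-concentration compound series and 50 nM CITCO at 37 C/5% CO2; CellTiter-Fluor fluorescence was the measured end point.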

[8] = target: Nuclear receptor subfamily 1 group I member 3 (Homo sapiens) (UniProt Q14994); assay: qHTS assay to identify small molecule antagonists of the constitutive androstane receptor (CAR) signaling pathway (AID 1224838);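 also: HepG2 cells stably expressing hCAR with CYP2B6 luciferase reporter stimulated by CITCO; nearly all actives have a fitted effect of over 40% in size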
Summary of the method: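 Human hepatoma HepG2 cells expressing hCAR and a CYP2B6 promoter (2.2 kb) luciferase construct; compound titration (15 points) with 50 nM CITCO final, 24 h at 37 C/5% CO2; luminescence via ONE-Glo after 30 min at room temperature.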

[9] = target: Nuclear receptor subfamily 1 group I member 3 (Homo sapiens) (UniProt Q14994); assay: qHTS assay to identify small molecule agonists of the constitutive androstane receptor (CAR) signaling pathway (AID 1224839); also: nearly all actives have a fitted effect of over 15% in size; also: potency is read from the fitted curve at half-maximal effect
Summary of the method: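 Using human hepatoma HepG2 cells engineered with hCAR and a CYP2B6-2.2kb reporter, 15-concentration compound series were incubated 24 h alongside PK11195 at 0.75 uM final, with luminescence quantified afterwards.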

[10] = qHTS assay to identify small molecule antagonists of the estrogen related receptor signaling pathway with the pleiotropic PPARgamma coactivator (PGC) from Tox21 10K library - cell viability counter screen (AID 1224840; active = well fitted cell-killing curve with a large enough effect in the repeat runs, not every such curve was filed as active; also: nearly all actives have a fitted effect of over 40% in size)
Summary of the method: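 Seeded PGC/ERR cells (2,000/well, 6 h, 37 C/5% CO2) get compound by pin tool; 17.5 h incubation at 37 C; CellTiter-Fluor added, 30 min, fluorescence measured.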

[11] = qHTS assay to identify small molecule agonists of the hypoxia (HIF-1) signaling pathway - cell viability counter screen (AID 1224844; calls by dose curve; also: nearly all actives have a fitted effect of over 50% in size)
Summary of the method: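 HRE-bla ME-180; 0.5% dFBS; cpd 17 h, 37C, 5% CO2; CellTiter-Glo lum., 30 min RT, post-FRET read, same wells.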

[12] = qHTS assay to identify small molecule agonists of the retinoic acid receptor (RAR) signaling pathway (AID 1159553)
Summary of the method: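 6 hr compound exposure (DMSO vehicle) of overnight-plated C3RL4 RARE-luc cells at 37 C; luminescence quantified after 30 min RT with luciferase reagent.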

[13] = qHTS assay to identify small molecule antagonists of the estrogen related receptor signaling pathway with the pleiotropic PPARgamma coactivator (PGC) from Tox21 10K library (AID 1224841; call rule not given here; also: actives are mostly falling curves and most rising ones were filed inactive; nearly all actives have a fitted effect of over 50% in size; also: potency is read from the fitted curve at half-maximal effect)
Summary of the method: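 Test chemicals dissolved in DMSO were applied to pre-incubated (6 h) PGC/ERR cells at 2,000 cells/well for an 18 h, 37 C treatment; reporter luminescence was then read using One-Glo.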

[14] = target: Thyrotropin receptor (Homo sapiens) (UniProt P16473); assay: qHTS assay to identify small molecule agonists of the thyroid stimulating hormone receptor (TSHR) signaling pathway (AID 1224843; calls by dose curve; also: nearly all actives have a fitted effect of over 45% in size)
Summary of the method: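 Agonist-mode screen: TSHR HEK293 cells received test chemicals for half an hour at room temperature, then HTRF cAMP detection reagents for one hour prior to fluorescence measurement. Each chemical ran as a 15-concentration series, triplicated.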

[15] = qHTS assay to identify small molecule agonists of the estrogen related receptor signaling pathway with the pleiotropic PPARgamma coactivator (PGC) from Tox21 10K library (AID 1224842); also: nearly all actives have a fitted effect of over 15% in size
Summary of the method: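 PGC/ERR reporter cell line, 2,000 cells per well, incubated 6 h at 37 C before 23 nL compound in DMSO was added. After 18 h at 37 C, One-Glo luminescence read following 30 min at room temperature.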

Measured: Potency

Luciferin 4-monooxygenase (Photinus pyralis), sequence (P08659 whole entry, looked up): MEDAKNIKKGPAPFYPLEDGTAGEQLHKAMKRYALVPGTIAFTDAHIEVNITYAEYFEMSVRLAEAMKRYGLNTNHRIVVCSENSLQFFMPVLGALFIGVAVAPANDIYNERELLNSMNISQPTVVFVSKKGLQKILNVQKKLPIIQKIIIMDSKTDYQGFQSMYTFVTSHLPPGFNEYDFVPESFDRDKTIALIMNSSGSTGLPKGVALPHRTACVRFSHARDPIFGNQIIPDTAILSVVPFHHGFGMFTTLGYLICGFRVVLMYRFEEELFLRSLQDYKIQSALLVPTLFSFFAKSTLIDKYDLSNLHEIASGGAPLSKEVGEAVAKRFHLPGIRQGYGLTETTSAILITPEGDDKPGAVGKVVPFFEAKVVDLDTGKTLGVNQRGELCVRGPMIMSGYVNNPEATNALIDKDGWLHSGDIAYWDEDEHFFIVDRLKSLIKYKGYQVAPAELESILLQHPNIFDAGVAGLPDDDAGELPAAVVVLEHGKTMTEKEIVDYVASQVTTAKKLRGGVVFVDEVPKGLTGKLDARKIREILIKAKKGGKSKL
Thyrotropin receptor (Homo sapiens), sequence (P16473 whole entry, looked up): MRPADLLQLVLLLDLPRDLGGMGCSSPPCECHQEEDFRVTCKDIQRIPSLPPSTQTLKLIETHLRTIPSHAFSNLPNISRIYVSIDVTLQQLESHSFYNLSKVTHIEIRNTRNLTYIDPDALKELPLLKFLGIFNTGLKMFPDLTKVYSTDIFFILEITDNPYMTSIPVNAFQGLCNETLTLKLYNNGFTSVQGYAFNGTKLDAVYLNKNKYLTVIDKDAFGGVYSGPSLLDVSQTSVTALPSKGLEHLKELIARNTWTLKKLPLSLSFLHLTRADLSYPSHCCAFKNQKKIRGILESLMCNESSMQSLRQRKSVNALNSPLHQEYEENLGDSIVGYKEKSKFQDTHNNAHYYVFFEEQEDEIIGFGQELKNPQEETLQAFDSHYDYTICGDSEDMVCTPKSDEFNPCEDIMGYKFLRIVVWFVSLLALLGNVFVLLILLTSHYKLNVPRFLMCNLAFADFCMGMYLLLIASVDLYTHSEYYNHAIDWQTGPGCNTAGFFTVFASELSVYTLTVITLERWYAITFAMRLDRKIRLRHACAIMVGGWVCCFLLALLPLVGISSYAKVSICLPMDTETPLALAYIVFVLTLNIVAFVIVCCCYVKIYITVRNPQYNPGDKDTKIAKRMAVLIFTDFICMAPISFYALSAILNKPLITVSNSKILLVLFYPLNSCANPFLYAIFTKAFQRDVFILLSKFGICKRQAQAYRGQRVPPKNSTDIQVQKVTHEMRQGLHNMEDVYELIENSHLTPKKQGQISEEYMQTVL
Nuclear receptor subfamily 1 group I member 3 (Homo sapiens), sequence (Q14994 whole entry, looked up): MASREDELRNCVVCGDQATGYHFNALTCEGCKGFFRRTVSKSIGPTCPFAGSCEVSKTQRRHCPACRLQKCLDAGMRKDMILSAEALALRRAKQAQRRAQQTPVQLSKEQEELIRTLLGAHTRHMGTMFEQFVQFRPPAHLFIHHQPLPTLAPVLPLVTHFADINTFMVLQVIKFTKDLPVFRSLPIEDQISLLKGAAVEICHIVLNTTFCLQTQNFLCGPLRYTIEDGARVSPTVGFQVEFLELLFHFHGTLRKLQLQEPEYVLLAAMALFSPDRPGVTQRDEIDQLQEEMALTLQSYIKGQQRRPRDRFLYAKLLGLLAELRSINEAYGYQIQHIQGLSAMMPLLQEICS

CCCCCCCCCCCc1ccccc1
not listed: [12] | [13] | [14] | [15]
inactive: all other assays above

COCC(C)OC(C)=O (stereo not given)
not listed: [5] | [13] | [14] | [15]
inactive: all other assays above

CCCCC1=NC2(CCCC2)C(=O)N1Cc1ccc(-c2ccccc2-c2nn[nH]n2)cc1
not listed: [4] | [13] | [14] | [15]
inactive: all other assays above

C=CC1CC2C=CC1C2 (stereo not given)
not listed: [12] | [13] | [14] | [15]
inactive: all other assays above

CCCCCCc1ccc(-c2ccc(C#N)cc2)cc1
not listed: [5] | [9] | [15]
inactive: all other assays above

O=C(O)c1ccccc1Cl
not listed: [8] | [9] | [13] | [15]
inactive: all other assays above

C[Si](C)(CCCN)O[Si](C)(C)CCCN
not listed: [12]
inactive: all other assays above

Cc1ccccc1S(=O)(=O)O
not listed: [8] | [9] | [13] | [15]
inactive: all other assays above

O=C(OCCc1ccccc1)c1ccccc1
active: [5] 1 µM
not listed: [11] | [12] | [13] | [14] | [15]
inactive: all other assays above

CC(C)OC(=O)C(C)N(C(=O)c1ccccc1)c1ccc(F)c(Cl)c1 (stereo not given)
active: [9] 48.6 µM | [13] 21.7 µM
not listed: [4] | [6] | [10] | [14] | [15]
inactive: all other assays above

CCC(Cl)CCC(Cl)C(Cl)CC(Cl)C(Cl)C(Cl)CCl (stereo not given)
not listed: [12] | [13]
inactive: all other assays above
